From publication PMC7862700, “An all-to-all approach to the identification of sequence-specific readers for epigenetic DNA modifications on cytosine” come the findings set out here.

Sequence of CRX (O43186 whole entry): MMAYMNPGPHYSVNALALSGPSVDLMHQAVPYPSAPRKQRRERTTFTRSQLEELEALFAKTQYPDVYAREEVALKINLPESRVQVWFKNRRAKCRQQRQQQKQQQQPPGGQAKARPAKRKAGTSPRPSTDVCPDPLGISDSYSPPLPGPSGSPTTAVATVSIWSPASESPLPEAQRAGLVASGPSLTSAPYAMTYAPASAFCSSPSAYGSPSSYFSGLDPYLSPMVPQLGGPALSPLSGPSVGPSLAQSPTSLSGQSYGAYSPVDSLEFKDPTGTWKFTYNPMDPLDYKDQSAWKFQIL

The target in the first experiment is T1, ETV2 (Homo sapiens, UniProt O00321 1-342).
T1 sequence: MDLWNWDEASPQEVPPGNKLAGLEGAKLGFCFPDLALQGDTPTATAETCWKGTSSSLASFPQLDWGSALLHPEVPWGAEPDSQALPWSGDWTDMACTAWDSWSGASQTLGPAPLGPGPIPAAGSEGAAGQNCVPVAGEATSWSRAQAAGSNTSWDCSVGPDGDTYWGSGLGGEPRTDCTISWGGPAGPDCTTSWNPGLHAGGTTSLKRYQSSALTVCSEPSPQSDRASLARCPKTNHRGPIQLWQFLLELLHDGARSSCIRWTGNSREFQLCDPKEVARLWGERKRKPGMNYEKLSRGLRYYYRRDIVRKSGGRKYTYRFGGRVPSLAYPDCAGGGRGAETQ
The experiment is described as follows: DAPPL (digital affinity profiling via proximity ligation, sequencing); 10 mM Tris-HCl pH 7.5, 50 mM NaCl, 1 mM DTT, 4% glycerol, room temperature, 30 min; GST-TFs on glutathione beads, 16-mer random dsDNA library, 0.1% formaldehyde crosslink after washing; high values mean tight binding. The note with it: protein: recombinant; tags: N-terminal GST; dsDNA, one strand shown. The method, boiled down: (§1)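 Yeast served to express human transcription factors as GST fusions, which were then captured on glutathione beads and labelled with DNA barcodes. Pooled with a tag-only sample, they were incubated with 200 nmole of a 16-mer random double-stranded DNA library for 30 min at room temperature in Tris/NaCl/DTT/glycerol buffer, washed, crosslinked with 0.1% formaldehyde, ligated by proximity, amplified by PCR and sequenced. Dividing each hexamer's read frequency for a factor by its frequency for the tag-only sample gives the binding signal.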
Regarding ACTCCT, the binding signal was 1.38 fold enrichment (6-mer frequency, TF over GST control).
On to AATAGA, for which the binding signal was 1.13 fold enrichment (6-mer frequency, TF over GST control).
The same measure, in the same setting: then TATGGT, with 1 fold enrichment (6-mer frequency, TF over GST control); and TAAGCT, with 1.19 fold enrichment (6-mer frequency, TF over GST control); and AAATGC, with 1.23 fold enrichment (6-mer frequency, TF over GST control).
Consider TCTGTT, for which the binding signal was 1.3 fold enrichment (6-mer frequency, TF over GST control).
Still for that read-out and setting: then TCTCAT, with 1.46 fold enrichment (6-mer frequency, TF over GST control); and CCCACG, with 1.01 fold enrichment (6-mer frequency, TF over GST control).
For TGCACT, the binding signal is 1.46 fold enrichment (6-mer frequency, TF over GST control).
On the same count and under the same terms, the figure for TTCATC is 1.25 fold enrichment (6-mer frequency, TF over GST control); for ATATTG it is 1.48 fold enrichment (6-mer frequency, TF over GST control); for TGTTAC it is 1.58 fold enrichment (6-mer frequency, TF over GST control).
Still for that read-out and setting: the figure for TCCACT is 1.48 fold enrichment (6-mer frequency, TF over GST control); for TTGTAG it is 1.15 fold enrichment (6-mer frequency, TF over GST control); for AGAAGC it is 1.22 fold enrichment (6-mer frequency, TF over GST control).
As to CTTCTA, the binding signal was 1.49 fold enrichment (6-mer frequency, TF over GST control).
Same read-out and setting: then TCTATA, with 1.03 fold enrichment (6-mer frequency, TF over GST control); and ATTCCA, with 1.25 fold enrichment (6-mer frequency, TF over GST control); and TAAACA, with 1.22 fold enrichment (6-mer frequency, TF over GST control).
Consider ACCCGC, for which the binding signal was 1.24 fold enrichment (6-mer frequency, TF over GST control).

The target in another experiment is T2, ELF3 (Homo sapiens, UniProt P78545 1-371).
T2 sequence: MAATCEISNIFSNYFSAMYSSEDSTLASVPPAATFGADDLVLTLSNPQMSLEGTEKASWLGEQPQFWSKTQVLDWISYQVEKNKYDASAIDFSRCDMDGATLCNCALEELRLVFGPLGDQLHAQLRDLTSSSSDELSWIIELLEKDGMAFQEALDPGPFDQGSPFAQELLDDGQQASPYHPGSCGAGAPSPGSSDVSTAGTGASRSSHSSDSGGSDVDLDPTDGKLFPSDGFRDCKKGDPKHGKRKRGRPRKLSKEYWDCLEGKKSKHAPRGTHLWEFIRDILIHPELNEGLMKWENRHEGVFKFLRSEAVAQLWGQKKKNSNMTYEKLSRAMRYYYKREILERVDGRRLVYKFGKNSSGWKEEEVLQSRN
The description is as above. The note with it: protein: recombinant; tags: N-terminal GST; dsDNA, one strand shown. The method, boiled down: as §1
With GTATTC, the binding signal was 1.31 fold enrichment (6-mer frequency, TF over GST control).
As for CACTAT, the binding signal was 1.32 fold enrichment (6-mer frequency, TF over GST control).
Take ATCATT: the binding signal was 1.05 fold enrichment (6-mer frequency, TF over GST control).
Still for that read-out and setting: then CCTCAT, with 1.27 fold enrichment (6-mer frequency, TF over GST control); and ATATTC, with 1.38 fold enrichment (6-mer frequency, TF over GST control); and CTCATC, with 1.49 fold enrichment (6-mer frequency, TF over GST control).
Consider TTATTA, for which the binding signal is 1.09 fold enrichment (6-mer frequency, TF over GST control).
Same read-out and setting: the figure for TTTCTT is 1.3 fold enrichment (6-mer frequency, TF over GST control); for TCTTCA it is 1.46 fold enrichment (6-mer frequency, TF over GST control).
On to CATTAT, for which the binding signal was 1.33 fold enrichment (6-mer frequency, TF over GST control).
Same read-out and setting: then TGACTC, with 1.36 fold enrichment (6-mer frequency, TF over GST control).
Same read-out and setting: then AAATTA, with 1.31 fold enrichment (6-mer frequency, TF over GST control).
On to CCTGAA, for which the binding signal is 1.21 fold enrichment (6-mer frequency, TF over GST control).
As for TCCGGA, the binding signal is 2.23 fold enrichment (6-mer frequency, TF over GST control).
With AATTCT, the binding signal is 1.25 fold enrichment (6-mer frequency, TF over GST control).
The same measure, in the same setting: the figure for CTTTAA is 1.39 fold enrichment (6-mer frequency, TF over GST control); for TCGAAT it is 1.11 fold enrichment (6-mer frequency, TF over GST control); for TGACAA it is 1.3 fold enrichment (6-mer frequency, TF over GST control).
TCCCGC: the binding signal was 1.36 fold enrichment (6-mer frequency, TF over GST control).
The same measure, in the same setting: the figure for TATCAG is 1.09 fold enrichment (6-mer frequency, TF over GST control).
The same measure, in the same setting: the figure for ACTCCT is 1.3 fold enrichment (6-mer frequency, TF over GST control); for AATAGA it is 1.07 fold enrichment (6-mer frequency, TF over GST control); for TATGGT it is 1.5 fold enrichment (6-mer frequency, TF over GST control).
The same measure, in the same setting: then TAAGCT, with 1.32 fold enrichment (6-mer frequency, TF over GST control); and AAATGC, with 1.35 fold enrichment (6-mer frequency, TF over GST control).
In the case of TCTGTT, the binding signal was 1.53 fold enrichment (6-mer frequency, TF over GST control).
Same read-out and setting: the figure for TCTCAT is 1.32 fold enrichment (6-mer frequency, TF over GST control); for CCCACG it is 1.21 fold enrichment (6-mer frequency, TF over GST control).
In the case of TGCACT, the binding signal is 1.55 fold enrichment (6-mer frequency, TF over GST control).
Same read-out and setting: then TTCATC, with 1.3 fold enrichment (6-mer frequency, TF over GST control).
On the same count and under the same terms, then ATATTG, with 1.25 fold enrichment (6-mer frequency, TF over GST control); and TGTTAC, with 1.39 fold enrichment (6-mer frequency, TF over GST control).
Regarding TCCACT, the binding signal is 1.25 fold enrichment (6-mer frequency, TF over GST control).
Take TTGTAG: the binding signal was 1.03 fold enrichment (6-mer frequency, TF over GST control).
Still for that read-out and setting: the figure for AGAAGC is 1.09 fold enrichment (6-mer frequency, TF over GST control); for CTTCTA it is 1.42 fold enrichment (6-mer frequency, TF over GST control); for TCTATA it is 1.08 fold enrichment (6-mer frequency, TF over GST control).
For the sequence ATTCCA, the binding signal is 1.04 fold enrichment (6-mer frequency, TF over GST control).
The same measure, in the same setting: then TAAACA, with 1.28 fold enrichment (6-mer frequency, TF over GST control); and ACCCGC, with 1.15 fold enrichment (6-mer frequency, TF over GST control).

Another experiment addresses CRX (Homo sapiens, UniProt O43186 1-299). The description is as above. The note with it: protein: recombinant; tags: N-terminal GST; dsDNA, one strand shown. The method, boiled down: as §1
With GTATTC, the binding signal is 1.13 fold enrichment (6-mer frequency, TF over GST control).
The same measure, in the same setting: then CACTAT, with 1.05 fold enrichment (6-mer frequency, TF over GST control).
As for ATCATT, the binding signal was 1.28 fold enrichment (6-mer frequency, TF over GST control).
On the same count and under the same terms, the figure for CCTCAT is 1.1 fold enrichment (6-mer frequency, TF over GST control); for ATATTC it is 1.51 fold enrichment (6-mer frequency, TF over GST control); for CTCATC it is 1.32 fold enrichment (6-mer frequency, TF over GST control).
Same read-out and setting: then TTATTA, with 2.49 fold enrichment (6-mer frequency, TF over GST control); and TTTCTT, with 1.46 fold enrichment (6-mer frequency, TF over GST control); and TCTTCA, with 1.14 fold enrichment (6-mer frequency, TF over GST control).
On the same count and under the same terms, then CATTAT, with 1.65 fold enrichment (6-mer frequency, TF over GST control).
For TGACTC, the binding signal is 1.07 fold enrichment (6-mer frequency, TF over GST control).
The same measure, in the same setting: the figure for AAATTA is 1.65 fold enrichment (6-mer frequency, TF over GST control); for CCTGAA it is 1.22 fold enrichment (6-mer frequency, TF over GST control).
Regarding TCCGGA, the binding signal is 1.14 fold enrichment (6-mer frequency, TF over GST control).
As to AATTCT, the binding signal was 1.79 fold enrichment (6-mer frequency, TF over GST control).
On the same count and under the same terms, then CTTTAA, with 2.25 fold enrichment (6-mer frequency, TF over GST control); and TCGAAT, with 1.38 fold enrichment (6-mer frequency, TF over GST control).
Same read-out and setting: then TGACAA, with 1.05 fold enrichment (6-mer frequency, TF over GST control); and TCCCGC, with 1.42 fold enrichment (6-mer frequency, TF over GST control).
Turning to TATCAG, the binding signal was 1.47 fold enrichment (6-mer frequency, TF over GST control).
Turning to ACTCCT, the binding signal is 1.32 fold enrichment (6-mer frequency, TF over GST control).
For AATAGA, the binding signal was 1.15 fold enrichment (6-mer frequency, TF over GST control).
Regarding TATGGT, the binding signal is 1.29 fold enrichment (6-mer frequency, TF over GST control).
Consider TAAGCT, for which the binding signal is 3.23 fold enrichment (6-mer frequency, TF over GST control).
On the same count and under the same terms, then AAATGC, with 1.19 fold enrichment (6-mer frequency, TF over GST control); and TCTGTT, with 1.27 fold enrichment (6-mer frequency, TF over GST control).
The same measure, in the same setting: the figure for TCTCAT is 1.36 fold enrichment (6-mer frequency, TF over GST control); for CCCACG it is 1 fold enrichment (6-mer frequency, TF over GST control); for TGCACT it is 1.06 fold enrichment (6-mer frequency, TF over GST control).
In the case of TTCATC, the binding signal is 1.28 fold enrichment (6-mer frequency, TF over GST control).
Same read-out and setting: then ATATTG, with 1.28 fold enrichment (6-mer frequency, TF over GST control).
Still for that read-out and setting: the figure for TGTTAC is 1.19 fold enrichment (6-mer frequency, TF over GST control); for TCCACT it is 1.33 fold enrichment (6-mer frequency, TF over GST control).
Same read-out and setting: then TTGTAG, with 1.13 fold enrichment (6-mer frequency, TF over GST control).
Consider AGAAGC, for which the binding signal was 1.32 fold enrichment (6-mer frequency, TF over GST control).
Consider CTTCTA, for which the binding signal is 1.87 fold enrichment (6-mer frequency, TF over GST control).
Still for that read-out and setting: the figure for TCTATA is 1.36 fold enrichment (6-mer frequency, TF over GST control).
Still for that read-out and setting: then ATTCCA, with 1.58 fold enrichment (6-mer frequency, TF over GST control).
The same measure, in the same setting: the figure for TAAACA is 1.53 fold enrichment (6-mer frequency, TF over GST control); for ACCCGC it is 1.1 fold enrichment (6-mer frequency, TF over GST control).
